# The campaign covered roughly 73,000 compounds. About 1,800 (2.5%) were called active. Not shown: some 13% with an inconclusive outcome. What follows is part of a selection rich in actives, with near analogues and random picks from the rest. A number with no mark means an inactive call. Calls come from the whole dose curve; as a rule, active = well fitted activation curve with a large enough effect; inconclusive = small, poorly fitted or top-dose-only effect; inactive = no such curve, though single readings can be large or run the other way.
# Assay: qHTS Assay for Agonists of the Thyroid Stimulating Hormone Receptor: Activators of Intracellular cAMP Concentrations in Parental HEK 293; note: nearly all actives have a fitted effect of over 55% in size; for activation: % of control where 0% means no effect
# Settings: parental HEK293 CNG cAMP sensor, membrane potential fluorescence; series mostly up to 57.1 µM; activation: at the top concentration
# Outline: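 Parental HEK 293 cells stably expressing a modified CNG channel (no TSHR) report cAMP rise as membrane depolarization. Membrane potential dye with 100 uM RO 20-1724 was loaded for 60 min at room temperature, then compound added for 30 min; fluorescence read at 590 nm.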
# Potency is the fitted concentration of half-maximal effect.
Structure (SMILES),activation,Potency
COCCn1c(SCC(=O)Nc2cc(Cl)ccc2OC)nc2c(c1=O)SC(C)C2 (centres undefined),27.1%,
O=c1[nH][nH]c(=O)c2cc(N3CCCC3)ccc12,5.03%,
Cc1noc(C)c1-c1cc(NCc2cccnc2)ncn1,-4.51%,
CCC(C)(C)NC(=O)C(c1cccn1C)N(Cc1ccc(C)cc1)C(=O)Cn1nnc2ccccc21 (centres undefined),,15.8 µM (active)
Cc1ccc(NC(=O)c2cccc(N(C)C)c2)cc1NC(=O)c1ccc(O)cc1,0.64%,
COC(=O)c1ccc(NCC(=O)c2ccccc2)cc1,7.18%,
Cc1ccc(C(c2nnnn2C(C)(C)C)N2CCc3ccccc3C2)cc1 (centres undefined),10.3%,
O=C(CC1(O)C(=O)N(CN2CCOCC2)c2ccccc21)c1ccccc1 (centres undefined),1.28%,
CC(=O)OCC1OC(C#CCCCc2ccccc2)C=CC1OC(C)=O (centres undefined),-0.905% [at 11.4 µM],
CC1CCCCN1CCCNC(=O)c1ccc(-n2c(=O)c(=O)[nH]c3ccccc32)cc1 (centres undefined),-4.46%,
N#CC1=C(N)OC2=C(C(=O)CCC2)C1C1CC=CCC1 (centres undefined),9.36%,
CCOC(=O)C1CCCN(C(=O)C2CCN(c3nnc(-n4cccc4)s3)CC2)C1 (centres undefined),12.6%,
C=CC(=O)c1ccc2ccccc2c1,8.58%,
COC(=O)[C@@]1(Cc2ccc(F)cc2)[C@@H]2[C@@H](CC(=O)[C@H]2CC(=O)C(=O)N2CCCC2)CN1C(=O)c1ccccc1,18.8%,
CCOc1ccc2c(c1)cc(CN(C(=O)CC)C1CCCCC1)c1nnnn12,,20 µM (active)
C=CCn1c(COc2ccccc2)nnc1SCC(=O)NCC(=O)OCC,-0.938%,
Cn1c(=O)c2c(nc(N3CCCCCC3)n2CC(O)COc2ccc(Cl)cc2)n(C)c1=O (centres undefined),-35.3%,
NCCCNCCCCN(CCCN)/[N+]([O-])=N/O,3.09%,
O=C(CSc1nnc(-c2cnccn2)n1Cc1ccco1)c1ccc(Cl)c(Cl)c1,,25.1 µM (active)
O=C(CSc1nnc(-c2ccoc2)o1)N1CCOCC1,-3.67%,
CC(C)(C)NC(=O)C(c1ccncc1)N(C(=O)CNC(=O)c1ccco1)c1ccc2c(c1)OCO2 (centres undefined),-1.28%,
COc1ccccc1CN1CC2(CCN(S(=O)(=O)c3ccccc3)CC2)C1,7.71%,
O=C(Nc1ccc(S(=O)(=O)N2CCCCC2)cc1)c1cnccn1,-2.44%,
Cc1cc(/C=N/n2cnnc2)c(C)n1-c1ccc2ncccc2c1,,3.98 µM (active)
CCCCOc1ccc(-c2nnc(-c3ccco3)o2)cc1,,20 µM (active)
Cc1cc(N2CCN(Cc3ccc4c(c3)OCO4)CC2)n2ncnc2n1,7.27%,
COc1ccc(OCc2cccc(C(=O)N3CCCC3)c2)cc1,8.91%,
C/C(CCN1CCCCc2nc(C)c(C)cc21)=N\O[C@@H](C)c1cn([C@@H]2COC[C@@H]2O)nn1,6.27% [at 11.4 µM],
O=C(O)CC(C(=O)O)C(CC(=O)O)C(=O)O (centres undefined),-7.18%,

# From PubChem BioAssay AID938 (National Center for Advancing Translational Sciences (NCATS), 2007)
